Here are results for 62 molecules from PubChem BioAssay AID485270 (The Scripps Research Institute Molecular Screening Center, 2010).

Each structure is given as a SMILES string. The campaign covered roughly 330,000 compounds. About 5,800 (1.8%) were called active. The list comes from a sample in which actives are over-represented; it also holds similar structures and randomly drawn compounds. A number with no mark means an inactive call. Cut-off read from the data, not from the text of the source: active = inhibition mostly above about 38% (no sharp cut-off); inactive = mostly below about 40%.

Sequence of Orexin/Hypocretin receptor type 1 (Homo sapiens) (O43613 whole entry, looked up): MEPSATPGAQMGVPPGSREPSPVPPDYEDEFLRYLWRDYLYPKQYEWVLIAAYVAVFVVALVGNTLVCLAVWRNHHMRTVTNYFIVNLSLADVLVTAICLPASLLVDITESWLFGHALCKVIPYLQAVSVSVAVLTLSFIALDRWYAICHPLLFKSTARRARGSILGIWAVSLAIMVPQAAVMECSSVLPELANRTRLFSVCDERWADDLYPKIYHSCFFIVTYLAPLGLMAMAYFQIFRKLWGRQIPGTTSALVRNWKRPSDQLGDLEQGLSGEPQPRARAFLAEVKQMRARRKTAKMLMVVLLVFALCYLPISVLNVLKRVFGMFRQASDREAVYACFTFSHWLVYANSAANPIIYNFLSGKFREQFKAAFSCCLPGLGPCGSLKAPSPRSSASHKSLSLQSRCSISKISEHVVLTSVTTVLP

The test addresses Orexin/Hypocretin receptor type 1 (Homo sapiens) (UniProt O43613). As to the kind of experiment: blocks the human orexin 1 receptor (AID 485270).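 Note: 0% = agonist challenge alone and 100% = reference antagonist.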 To be noted: OX1R-expressing cells, FRET antagonist read-out; at 6.6 µM; hits give high values.
Turning to `Cc1cnc(NC(=O)c2ccccn2)s1`, the inhibition (commonly the drop in the measured response relative to a control, in per cent) is 14.3%.
The same measure for `CCNC(=O)CSc1nc(-c2ccccc2)cs1`: 16.1%; for `N#Cc1cc([N+](=O)[O-])ccc1NC(=O)COC(=O)c1cnccn1`: 30.6%; for `NCC(=O)c1cccc2ccc[n+]([O-])c12`: 10.5%.
The same measure for `CC1CCN(c2ccc([N+](=O)[O-])cc2C(N)=O)CC1`: 65.8%.
Turning to `COc1ccc(OC)c(NC(=O)C2CCCN2S(=O)(=O)c2cccc3nsnc23)c1` (configuration not stated), the inhibition was 44.2% (active).
Turning to `CN(C)C(=O)c1coc2nc3ccccc3nc12`, the inhibition is 7.78%.
As to `Cc1cc(-c2ccc(C)c(S(=O)(=O)NCCCN(Cc3ccccc3)C(C)C)c2)on1`, the inhibition is 22.4%.
The same measure for `CC(C)(C)NCC(O)COc1cccc2[nH]c(=O)[nH]c12` (configuration not stated): 8.82%.
Take `CCOc1ccc(NC(=O)CCS(=O)(=O)c2cccc3nsnc23)cc1`: the inhibition was 85.9% (active).
Consider `CN(C(=O)CSc1nnnn1-c1ccccc1)C1CCCCC1`, for which the inhibition is 9.05%.
`O=C(COC(=O)COc1cc(Cl)c(Cl)cc1Cl)NC1CC1`: the inhibition was 6.97%.
Turning to `O=C(Nc1sc2c(c1-c1nc3ccccc3[nH]1)CCCC2)C1CC1`, the inhibition was 46.5% (active).
Regarding `O=C(COC(=O)c1ccc(F)cc1)Nc1ccc2c(c1)OCO2`, the inhibition is 7.07%.
With `COc1ccc(C(=O)O/N=C(\N)c2ccccn2)cc1[N+](=O)[O-]`, the inhibition is 28.6% (active).
The value for `CCn1nnnc1SCC(=O)c1ccc(C)cc1C` was 12.5%; that for `Cc1ccc(CNC(=O)CCNS(=O)(=O)c2cccc3nonc23)cc1` was 9.03%; that for `COc1ccc(-c2c(C)cc3oc(=O)cc(-c4ccccc4)c3c2C)cc1C=O` was 4.68%.
The value for `CN(CC(=O)Nc1cccc2c1CCCC2)S(=O)(=O)c1ccc(Cl)cc1` was 3.84%; that for `O=C(Cn1cc(C(F)(F)F)ccc1=O)Nc1ccc2c(c1)OCCO2` was 1.4%; that for `CNC(=O)c1cccc2nc3ccccc3nc12` was 61.4% (active).
Regarding `O=C(COC(=O)c1ccc([N+](=O)[O-])o1)NC12CC3CC(CC(C3)C1)C2`, the inhibition is 23.2%.
On to `O=C(OCc1ccc([N+](=O)[O-])cc1)c1ccccn1`, for which the inhibition is 5.7%.
The same measure for `COc1ccccc1N1CCN(S(=O)(=O)c2ccc(Cl)cc2)CC1`: 4.56%; for `COc1ccc(C(=O)COC(=O)c2c(C)noc2C)cc1Cl`: 3.93%.
As to `CC[C@]12c3[nH]c4ccc(OC)cc4c3CCN1C(=O)C(CC(=O)NCCN1CCOCC1)C[C@@H]2C(=O)N1CCN(C(=O)C2CC2)CC1` (some centres not stated), the inhibition was 17.4%.
For the molecule `COc1ccccc1NC(=O)COC(=O)c1ccccc1SCC(=O)N1CCCC1`, the inhibition was 23.9%.
The value for `NS(=O)(=O)c1ccc(CNC(=O)c2ccc(Cl)cc2[N+](=O)[O-])cc1` was 70.7% (active); that for `COc1ccc2sc(-c3ccc(S(C)(=O)=O)cc3)c(-c3ccc(C(N)=O)cc3)c2c1` was 8.78%.
The value for `COc1cc(-c2nnc(NC(=O)C3=COCCO3)o2)cc(OC)c1OC` was 4.19%.
Turning to `CCOc1ccc(/C=C/C(=O)OCC(=O)c2ccccc2OC)cc1OC`, the inhibition is 62.2% (active).
For the molecule `NC(=S)N/N=C/c1ccc([N+](=O)[O-])cc1`, the inhibition was 50.9% (active).
On to `Cc1cc(C)nc(NC(=O)Nc2ccccc2C(F)(F)F)n1`, for which the inhibition is 19.6%.
The same measure for `COc1ccc(CCNC(=O)/C(C#N)=C2\N=C(NC(=O)c3cccs3)c3ccccc32)cc1`: 110% (active); for `CC(C)(C)NC(=O)CN(C(=O)c1ccc(Cl)nc1)c1cccc2ccccc12`: 9.37%.
The value for `CCOC(=O)c1ccc(NNC(C)=O)c([N+](=O)[O-])c1` was 26.7%; that for `CC(C)(C)NS(=O)(=O)NC(=O)C1=C(N2CCCC2)COC1=O` was -2.54%; that for `Cc1ccc(S(=O)(=O)N/N=C\c2cc3c(cc2[N+](=O)[O-])OCO3)cc1` was 29.4%.
The value for `COc1ccc(CC(=O)N[C@@H](CCSC)c2nc3ccccc3[nH]2)cc1` was 33.1%.
Take `Cn1cncc1C#Cc1c(-c2ccsc2)sc2ccccc12`: the inhibition was 10.4%.
Turning to `C/C(N)=C(/C#N)C(=O)COC(=O)c1cc(-c2cccc(Br)c2)nc2ccccc12`, the inhibition was 44.3%.
The same measure for `O=C1NC(Cc2ccc(O)cc2)c2nc3ccc(Cl)cc3c(=O)n2-c2ccccc21` (configuration not stated): 6.78%; for `O=C(CC1CCCCC1)NCc1ccccc1`: 7.66%.
The value for `COc1cccc(NC(=O)CN(C)C(=O)c2cc(C3CC3)nn2-c2ccccc2)c1` was 14%; that for `CCCCN(CC)C(=S)Nc1ccc2nc3n(c(=O)c2c1)CCCCC3` was 5.73%.
Turning to `O=C(Nc1ncc([N+](=O)[O-])s1)C1COc2ccccc2O1` (configuration not stated), the inhibition is 57.4% (active).
Turning to `CN1OC(COC(=O)c2ccc(Cl)cc2)CC1c1ccccc1` (configuration not stated), the inhibition is -0.66%.
The value for `COc1cnn(-c2ccc([N+](=O)[O-])cc2)c(=O)c1Cl` was 49.7% (active); that for `O=c1[nH]c(-c2cccs2)nc2ccccc12` was 42.7%; that for `Nc1c(-c2ccc(F)cc2)cnc2ncnn12` was 7.26%.
The value for `CCC(C)c1ccc(NC(=O)COC(=O)C2CCCC2)cc1` (configuration not stated) was 5.25%; that for `COC(=O)c1ccc(NC(=O)c2ccccc2NS(=O)(=O)c2ccccc2)cc1` was 27%.
As for `COc1ccc(-c2nc3cnccn3c2NC2CCCCC2)cc1-c1cccc(Cl)c1`, the inhibition is 14.3%.
The value for `C=CCSc1nnc2c(n1)-c1cccc3cccc-2c13` was 56.6% (active); that for `C=CC[C@H](CC(=O)N(CCO)Cc1ccccc1)C(=O)N[C@@H](COC(=O)[C@@H](CC=C)Cc1ccc(F)cc1)Cc1ccccc1` was 10.8%; that for `CC[C@]12c3[nH]c4cc(CCC(=O)N(C)C)ccc4c3CCN1C(=O)[C@@H](CC(=O)NCCCn1ccnc1)C[C@@H]2C(=O)N1CCN(C(=O)C2CC2)CC1` was 10.3%.
For `O=C(NCc1cccnc1)c1cc(S(=O)(=O)N2CCOCC2)c(Cl)cc1Cl`, the inhibition is 2.88%.
The value for `O=[N+]([O-])c1ccc(NCCCO)c(C(F)(F)F)c1` was 28.9%; that for `CN(CC(=O)NCCc1ccc(S(N)(=O)=O)cc1)CC(=O)Nc1ccc(Cl)cc1` was 3.5%.
The same measure for `CC(=O)Nc1ccc(S(=O)(=O)N2CCN(c3ccc([N+](=O)[O-])c(NCCN4CCOCC4)c3)CC2)cc1`: 24.8%.
The value for `CC(C)(C)OC(=O)C[C@@H]1C/C=C\C[C@H](CC(=O)N[C@@H](CO)Cc2ccccc2)C(=O)N[C@H](Cc2ccccc2)COC1=O` was 4%.
`COc1cccc(NC(=O)NCc2ccc(F)cc2)c1`: the inhibition is -5.5%.
